Source: PubChem BioAssay (EPA / NIEHS)
Inconclusive results are not listed. Some structures have more than one record in an assay (separate samples or runs), and their calls can disagree. Activity calls are given as the source filed them. Rule for the calls: active = hit-call score of the fitted dose curve at least 0.9, where 1 is the maximum; inconclusive = response in the unintended direction; inactive = score below 0.9.

Test: TOX21_p53_BLA_p5_viability: Viability Assessment in the Tox21 HCT-116 p53 Agonism Beta-lactamase Assay, Phase 5 (AID 2283600)
From the text: TOX21_p53_BLA_p5 is a cell-based, single-readout assay that uses HCT116, a human intestinal cell line, […] in a 1536-well plate.TOX21_p53_BLA_p5_viability is an assay readout measuring cellular ATP content and detected with CellTiter-Glo Luciferase-coupled ATP quantitation.TOX21_p53_BLA_p5_viability used a type of viability reporter where loss-of-signal activity can be used to understand changes in the cell viability. Furthermore, this assay endpoint can be referred to as a secondary readout, because this assay has produced multiple assay endpoints where this one serves a viability function. To generalize the intended target to other relatable targets, this assay endpoint is annotated to the cell cycle intended target family, where the subfamily is cytotoxicity.
Thawing Method: Place 14 mL of pre-warmed thaw medium into a 15 mL of conical tub. Remove the vial of cells to be thawed from liquid nitrogen and thaw rapidly by placing at 37C in a water bath with gentle agitation for 1-2 minutes. Decontaminate the vial by wiping with 70% ethanol before opening in a biological safety cabinet. Transfer the vial contents drop-wise into 14 mL of thaw medium in a sterile 15-mL conical tub. Centrifuge cells at 900 rpm for 4 minutes and resuspend in thaw medium. Transfer contents to the T75 tissue culture flask containing Thaw Medium and place flask in a humidified 37C/5% CO2 incubator. Switch to growth medium at first passage.Propagation Method: Aspirate medium, rinse once in DPBS, add 0.25% Trypsin/EDTA and swirl to coat the cell evenly. Add an equal volume of Growth Medium to inactivate Trypsin after 2-3 minutes incubation at 37C. Centrifuge cells at 900 rpm for 4 minutes and resuspend in growth medium. Cell should be passage or fed at least twice a week.Assay Protocol: Harvest cells from culture in growth medium and resuspend in assay medium. 2.2 Dispense 4000 cells/5 uL/well into 1536-well black/clear bottom plates using a Multidrop dispenser. After the cells were incubated at 37C for 5 hours, 23 nL of compounds dissolved in DMSO were transferred to the assay plate by a PinTool resulting in a 217-fold dilution. Incubate the plates for 16 hours at 37C, 5% CO2. Add 1 uL of 6X LiveBLAzer FRET B/G (CCF4-AM) Substrate Mixture to each well using a BioRAPTR dispenser and incubate the plates at room temperature for 2 hours. Measure fluorescence intensity at 460 and 530 nm emission and 405 nm excitation by an Envision detector. Data is expressed as the ratio of 460nm/530nm emissions. Add 4 uL of Cell-titer Glo to each well using BioRAPTR and incubate the plates at room temperature for […]. For cell viability readout that measures cytotoxicity, 4 ul/well of CellTiter-Glo reagent was added into the assay plates using a Flying Reagent Dispenser. After 30 min incubation at room temperature, the luminescence intensity in the plates was measured using a ViewLux plate reader.

SMILES | outcome | AC50
CC(C)(O)Cc1ccccc1 | inactive | 
CCCCCCCCCCCCc1ccc(O)cc1 |  | 24 µM (active)
COC(C=C(C)CCC=C(C)C)OC | inactive | 
CC(=O)CC(=O)Nc1ccccc1C | inactive | 
O=C(Cl)c1c(Cl)c(Cl)c(C(=O)Cl)c(Cl)c1Cl | inactive | 
CC(=O)OC/C=C(/C)CCC=C(C)C | inactive | 
CC(C)(C)C1CCC(=O)CC1 | inactive | 
C=CCCCCCCCCC=O | inactive | 
CCCCOCCOCCOC(C)=O | inactive | 
CO[Si](CCCS)(OC)OC | inactive | 
CC(C)(C)NC(=O)[C@H]1CC[C@H]2[C@@H]3CC[C@H]4NC(=O)C=C[C@]4(C)[C@H]3CC[C@]12C | inactive | 
CCc1occc(=O)c1O | inactive | 
Nc1ccc(C(=O)O)cc1 | inactive | 
CCCCC/C=C\C/C=C\CCCCCCCC(=O)O | inactive | 80.5 µM (active)
CCCCCCO | inactive | 
Clc1cc(Cl)c(Cl)c(Cl)c1Cl | inactive | 
CCCCCCCCCCCC(C)=O | inactive | 
CC1=CC=C(C(C)C)CC1 | inactive | 
CCCCCCCC(=O)OCC(COC(=O)CCCCCCC)OC(=O)CCCCCCC | inactive | 
CN(C)c1ccc2nc3ccc(=[N+](C)C)cc-3sc2c1 | inactive | 

SMILES | outcome | AC50
CCCCCCOc1ccc(N)cc1 | inactive | 
CCOC(=O)/C=C\C(=O)OCC | inactive | 
COc1ccc(-c2coc3cc(O)cc(O)c3c2=O)cc1 | inactive | 
Oc1ccc(-c2ccccc2)c(Cl)c1 | inactive | 
CC(=O)OC1CCCCC1C(C)(C)C (stereo not given) | inactive | 
C/C=C/C=C/CCCCCCCO | inactive | 
CO[Si](C)(C)OC | inactive | 
CCCc1ccc(O)c(OC)c1 | inactive | 
Cc1ccc([N+](=O)[O-])cc1N | inactive | 
CC(C)(CO)COC(=O)C(C)(C)CO | inactive | 
CC(=O)OC(C)c1ccccc1 (stereo not given) | inactive | 
CCCCC1C(=O)N(c2ccccc2)N(c2ccccc2)C1=O | inactive | 
CN(C)Cc1cc(CN(C)C)c(O)c(CN(C)C)c1 | inactive | 
Nc1ccc(C(=O)OCCCOC(=O)c2ccc(N)cc2)cc1 | inactive | 
CCC1COC(=O)O1 (stereo not given) | inactive | 
CCCCCCCCCCCCCC(=O)OC(C)C | inactive | 
O=C1CCCCCCCCCCCN1 | inactive | 
CC(=O)CCC=C(C)C | inactive | 
CC1(C)CCC[C@]2(C)[C@H]3CC(=O)O[C@]3(C)CC[C@@H]12 | inactive | 
